# rCAG RNA binder: binds r(CAG) RNA repeats; AID 651821; inhibition, % at 3 µM; r(CAG) RNA repeat, TO-PRO-1 dye displacement fluorescence; actives 1.3% (n = 370,000);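 active means inhibition above the plate cutoff, the mean of all test compounds on that plate plus 3 SD, cut at about 35% in these data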;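 further: 0% = DMSO alone and 100% = 100 µM mitoxantrone as full dye displacement; higher means more dye released from RNA so lower well fluorescence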
# ZTA DNA inh: ZTA (EBV) inhibition in EBNA-1 counter-screen. actives 0.15% (n = 320,000). inhibition, % at 11 µM. AID 2234. ZTA-DNA binding, fluorescence polarization; in the data active means inhibition above about 33%
# EBNA-1 inhibitor: blocks EBNA-1 binding to DNA | AID 1950 | EBNA-1 DNA binding, fluorescence polarization | inhibition, % at 14.8 µM | actives 0.34% (n = 300,000); in the data active means inhibition above about 28%
# PAFAH2 inh: PAFAH2 (human) inhibition. Q99487. recombinant PAFAH2, FP-rhodamine activity probe, fluorescence polarization. inhibition, % at 3.39 µM. actives 0.99% (n = 340,000);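 active means inhibition above the mean over all tested compounds plus 3 SD, cut at about 30% in these data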;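 further: inhibitors block probe labeling of enzyme so polarization drops; 0% = enzyme with DMSO and 100% = wells lacking PAFAH2 protein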
# PAFAH1B3 FP inh: inhibitors of human PAFAH1B3 | actives 0.28% (n = 340,000) | Q15102 | recombinant PAFAH1B3, FP-rhodamine probe, fluorescence polarization | AID 492972 | inhibition, % at 3.39 µM;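 active means inhibition above the screen-wide average of all tested compounds plus 3 SD, cut at about 25% in these data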;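 further: 0% = enzyme with DMSO only and 100% = wells lacking PAFAH1B3 protein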
# Target sequence (Q15102 whole entry, looked up): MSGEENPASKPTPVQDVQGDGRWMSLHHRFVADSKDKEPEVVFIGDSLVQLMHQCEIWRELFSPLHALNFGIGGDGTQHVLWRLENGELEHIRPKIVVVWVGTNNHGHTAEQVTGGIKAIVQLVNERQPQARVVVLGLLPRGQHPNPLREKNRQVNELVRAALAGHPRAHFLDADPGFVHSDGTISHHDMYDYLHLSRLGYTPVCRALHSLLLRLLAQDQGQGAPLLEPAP
# PAFAH1B2 FP inh: inhibitors of human PAFAH1B2. P68402. recombinant PAFAH1B2, FP-rhodamine activity probe, fluorescence polarization. inhibition, % at 3.39 µM. actives 1.2% (n = 340,000);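 active means inhibition above the mean of all tested compounds plus 3 SD, cut at about 24% in these data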;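 further: 0% = enzyme with DMSO and 100% = wells lacking PAFAH1B2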
# Target sequence (P68402 whole entry, looked up): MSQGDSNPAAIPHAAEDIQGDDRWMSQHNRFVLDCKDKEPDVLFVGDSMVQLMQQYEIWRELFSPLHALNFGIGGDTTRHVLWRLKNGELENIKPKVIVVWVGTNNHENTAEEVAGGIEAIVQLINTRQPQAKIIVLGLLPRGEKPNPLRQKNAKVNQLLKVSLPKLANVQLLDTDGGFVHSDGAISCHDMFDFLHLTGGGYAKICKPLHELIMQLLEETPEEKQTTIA
# ZTA inh confirm: EBV ZTA DNA binding inhibition, confirmation; inhibition, % at 11.1 µM; shares compounds with ZTA DNA inh; Zta-ZRE DNA binding, fluorescence polarization; actives 30% (n = 320); AID 2361;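 active means mean inhibition across triplicate runs above the hit threshold derived for the original primary screen, cut at about 33% in these data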;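 further: 0% = Zta with DMSO and 100% = wells lacking Zta protein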
# EBNA-1 counter: EBNA-1 DNA binding inhibition, counter-screen for ZTA. 320 tested, under 10 active. shares compounds with ZTA DNA inh. AID 2362. inhibition, % at 14.8 µM. fluorescence polarization; call rule not given here
# Numbers without * were called inactive; . = no result given. An excerpt weighted towards active compounds, which were near 2.9% of everything screened.
SMILES,rCAG RNA binder,ZTA DNA inh,EBNA-1 inhibitor,PAFAH2 inh,PAFAH1B3 FP inh,PAFAH1B2 FP inh,ZTA inh confirm,EBNA-1 counter
Fc1ccccc1/C=N/n1c(COc2ccccc2)n[nH]c1=S,13.1,10.7,-1.8,2.4,9.1,5.3,.,.
CN(C)c1ccc(N/C=C/C(=O)c2ccco2)cc1,12.9,91.1*,15.4,0.8,-3.0,1.9,-0.3,-3.8
Cc1ccc(S(=O)(=O)Nc2nnc(CC(C)(C)C)s2)cc1,27.8,-7.1,4.3,0.5,3.3,5.1,.,.
C#CCOCCOCCOCCNc1nc(N2CCN(C(=O)CCCCCCCCCCNC(=O)[C@@H](CCSC)n3cc(CCO)nn3)CC2)nc(N2CCN(C(=O)CCCCCCCCCCNC(=O)[C@H](CCCN=C(N)N)n3cc(C[C@@H](C)CC)nn3)CC2)n1,.,141.1*,12.0,-14.2,-1.5,-6.1,62.1*,-2.3
Cc1ccc(-c2nn(-c3ccccc3)cc2C(=O)O)o1,.,36.7*,4.2,.,.,.,-1.8,-13.4
CC1=NN(c2ccccc2)C(=O)C1N=Nc1ccc(C)cc1 (stereo unspecified),.,1.8,3.2,.,.,.,.,.
COc1ccc(-n2ccnc2SCC(=O)NC2CCCC2)c(OC)c1,-5.5,-25.5,0.6,-1.5,2.2,-0.4,.,.
C#CCOCCOCCOCCNc1nc(N2CCN(C(=O)CCCCCCCCCCNC(=O)[C@@H](CCC(=O)O)n3cc(CCCCCN)nn3)CC2)nc(N2CCN(C(=O)CCCCCCCCCCNC(=O)[C@H](CO)n3cc(CCCCCN)nn3)CC2)n1,.,37.1*,3.9,9.3,8.5,3.4,-6.7,-8.1
O=C(COC(=O)c1ccccc1O)NCc1ccc2c(c1)OCO2,1.4,.,.,1.5,4.9,1.4,.,.
COc1ccc2nc(SCC(=O)Nc3cc(C)on3)c(C#N)cc2c1,-1.8,49.8*,-6.3,-27.3,-10.6,-6.6,11.5,5.5
O=C(c1ccc(N2CCOCC2)c([N+](=O)[O-])c1)N1CCCCC1,-6.7,-11.4,5.5,-1.5,-8.4,-0.4,.,.
C#CCOCCOCCOCCNc1nc(N2CCN(C(=O)CCCCCCCCCCNC(=O)[C@@H](CCC(=O)O)n3cc(CCCCCN)nn3)CC2)nc(N2CCN(C(=O)CCCCCCCCCCNC(=O)[C@H](CCCCN)n3cc(C[C@@H](C)CC)nn3)CC2)n1,.,53.8*,-2.5,-6.2,-0.5,-0.7,-12.3,-2.6
CC(C)[C@@H](CO)N(Cc1cn(Cc2ccccc2)nn1)S(=O)(=O)c1ccccc1Br,0.1,.,.,.,.,.,.,.
C#CCOCCOCCOCCNc1nc(N2CCN(C(=O)CCCCCCCCCCNC(=O)[C@H](CCCCN)n3cc(CCO)nn3)CC2)nc(N2CCN(C(=O)CCCCCCCCCCNC(=O)[C@H](CCCCN)n3cc(C[C@@H](C)CC)nn3)CC2)n1,.,54.9*,13.3,.,.,.,80.6*,7.3
O=C(O)Cn1cc(/C=C2\SC(=O)N(c3ccccc3)C2=O)c2ccccc21,5.0,3.7,5.3,9.0,10.9,8.7,.,.
Cc1cc2c(=O)n(C)c(SCC(=O)Nc3cccc(F)c3)nc2s1,2.0,1.2,-3.6,1.9,11.4,10.0,.,.
CC(CCc1ccccc1)NC(=O)CCNS(=O)(=O)c1ccccc1C(F)(F)F (stereo unspecified),-0.3,-12.5,.,-1.5,6.1,6.5,.,.
N#Cc1c(N2CCCC2)nc(N)c2c(N)nc(N3CCCC3)cc12,31.9,59.9*,9.8,59.2*,62.8*,41.5*,55.2*,-25.5
Cc1nc(C)c(C(=O)Nc2nc3c(C)cccc3s2)o1,18.9,8.2,3.7,16.6,10.4,3.2,.,.

# Compound activity deposited in PubChem by The Scripps Research Institute Molecular Screening Center.
